Bioassay records from PubChem BioAssay.
Compounds with a hit are over-represented: about 1.7% of the library has one in this group of screens.
N-glyco inh = blocks N-linked glycosylation in D54 reporter cells. reporter increase, % at 12.5 µM. 0.23% of 360,000 active. D54 ERlucT glycosylation luciferase reporter, 24 h; percent of 100 nM tunicamycin response;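 active = mean luciferase reporter signal, scaled so untreated is 0 and the glycosylation-blocking control 100, at or above a set limit in every replicate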;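 note: luciferase carries N-glycosylation sites so blocking glycosylation raises the light; 0% = median of neutral control wells and 100% = median of 100 nM tunicamycin wells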
Cardio protect = modulators protecting cardiomyocytes from myocardial damage; H9c2 cardiomyocytes, H2O2 injury protection, ATPLite, 2 h; protection from H2O2 cell death, % at 20 µM; 0.63% of 360,000 active; AID 588492;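 active = compounds giving at least 50% protection of heart cells from peroxide-induced death in the single-dose screen, raw or plate-pattern-corrected value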;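 note: 0% = DMSO wells with peroxide and 100% = DMSO wells without peroxide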
aDG glyco act = alpha-DG glycosylation activation; 0.22% of 360,000 active; activation, % at 10 µM; Pro5-aDG cells, alpha-DG glycosylation AlphaScreen (IIH6); 0% Pro5, 100% B10-LARGE cell signal;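 active = activation of at least 8% versus controls, or a plate z-score of at least 8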;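 note: Pro5 are CHO cells carrying HIG-tagged alpha-DG that lacks glycosylation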
Vif imaging = inhibitors of HIV Vif | HEK293T cells, Vif self-association by quenched fluorescence, imaging, 24 h | inhibition, % at 7.49 µM | 0.35% of 340,000 active | AID 602346; in the data active = inhibition above about 50%, passing the limit was not always enough
ARNT-TACC3 inh = disrupts binding between human ARNT and TACC3; Q9Y6A5; 0.66% of 390,000 active; AlphaScreen His-ARNT PAS-B/GST-TACC3 binding, luminescence; TACC3 fragment carries E629A point mutation; inhibition, % at 9.99 µM;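 active = mean inhibition of replicates at least 50% and at least half of replicates each reaching 50%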;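 note: 0% = complete ARNT plus TACC3 wells and 100% = ARNT alone without TACC3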
ARNT Alpha ctr = AlphaScreen artifact in ARNT/TACC3 counter-screen. AC50, µM (series often up to 68 µM), without a hit: top-dose activity change, negative = signal decrease. shares compounds with ARNT-TACC3 inh. AID 651705. 50% of 1,200 active. His-ARNT PASB-GST AlphaScreen artifact counter-screen, luminescence;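 active = every separate test run was called active for a drop in luminescence, with AC50 within twice the top valid dose, actives reach about 71 µM in these data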
* marks the source's active call; other numbers are inactive results; i = inactive; ? = inconclusive; / = no result given; + = active, no number; [ ] = remark or other dose.

SMILES | N-glyco inh | Cardio protect | aDG glyco act | Vif imaging | ARNT-TACC3 inh | ARNT Alpha ctr
O=C(c1cc(COc2c(F)cccc2F)on1)N1CCC(c2ccccc2F)C1 (configuration not stated) | -1 | -15 | 0 | 19 | -5 | /
Cc1ccc(S(=O)(=O)Nc2ccc3c4c(cccc24)CC3)c(C)c1 | 9 | -24 | 2 | 3 | 0 | /
O=C(Cc1ccccc1)N/N=C/c1ccc([N+](=O)[O-])s1 | 0 | 6 | 3 | 0 | 2 | /
O=C(Nc1ccccc1)N1CCCCN2[C@H](C1)[C@H](c1ccc(C#CC3CC3)cc1)[C@@H]2CO | / | / | / | / | + | -32%[38 µM]
C[C@H]1CN([C@@H](C)CO)C(=O)CCCn2cc(nn2)CO[C@@H]1CN(C)CC1CCCCC1 | / | / | / | / | -9 | /
COc1cc2[nH]c(=S)nc(NCCc3ccc(C)cc3)c2cc1OC | -4 | -11 | 4 | -5 | 32 | /
C[C@H](CO)N1C[C@H](C)[C@H](CN(C)Cc2ccccn2)Oc2cc(-c3ccccc3)ccc2S1(=O)=O | / | / | / | / | -1 | /
Nn1c(SC/C=C/c2ccccc2)nnc1-c1ccccn1 | 10 | 6 | 0 | 8 | 54* | 60µM*
O=C(CSc1ccc2nnc(-c3ccccn3)n2n1)Nc1ccc(F)cc1F | 4 | 1 | 0 | -6 | 53* | -34%
COc1ccccc1-c1nnc(NC(=O)Cc2ccccc2)o1 | 2 | 12 | 0 | -20 | 54* | -23%
O=C(CCc1nc2ccccc2c(=O)[nH]1)NNC(=O)COc1ccc(Br)cc1 | 3 | 45 | 0 | -12 | / | /
COc1cc(-c2nnc(SCC(=O)c3ccc(C)cc3)o2)cc(OC)c1OC | 5 | 14 | 0 | 13 | 4 | /
CN(C)CCNc1ccc2ncn3c4ccc(O)cc4c(=O)c1c23 | ? | 1 | 0 | i | 58* | -30%
CCOc1cc(/C=N/Nc2ncc(C)c(=O)[nH]2)ccc1O | 4 | 10 | 0 | 21 | 54* | -24%
Cc1noc(C)c1S(=O)(=O)Nc1cccc2c1O[C@H](CN(C)S(=O)(=O)c1ccccc1)[C@H](C)CN([C@H](C)CO)C2=O | / | / | / | / | 4 | /
CC(C)(C)c1ccc(OCCNC(=O)c2ncn[nH]2)cc1 | -4 | -2 | 0 | 18 | 77* | -16%
Nc1ccc(C(=O)N/N=C\c2ccc(OC(=O)c3ccccc3Cl)cc2)cc1 | 1 | 7 | 0 | -1 | -4 | /
O=c1ccc(-c2ccc(S(=O)(=O)Nc3ccc(F)cc3)s2)n[nH]1 | 1 | -4 | 0 | -3 | 50* | -9%
CCOc1ccccc1C(=O)OCC(=O)Nc1nnc(-c2ccccc2)o1 | 1 | 11 | 0 | -3 | 54* | -31%
O=C(NC[C@H]1[C@@H](c2ccccc2)[C@@H](CO)N1Cc1ccccn1)C1CC1 | / | / | / | / | 48* | -12%[42 µM]
CCCNC(=O)C[C@H]1CC[C@H]2[C@H](COc3ccc(NC(=O)c4ccc(Cl)cc4)cc3C(=O)N2C)O1 | / | / | / | / | -4 | /
Cc1ccc(Nc2nc(-c3c(C)nc4ncccn34)cs2)cc1 | 12 | -4 | 0 | 2 | 27 | /
COc1cc(C(=O)NCc2nnc(SCC(=O)Nc3nccs3)o2)cc(OC)c1OC | 0 | 3 | 0 | -5 | 69* | -15%
O=S(=O)(N[C@H]1CC[C@@H](CCn2cc(-c3ccccn3)nn2)O[C@H]1CO)c1cccc(F)c1 | / | / | / | / | 88* | 39µM*
C[C@@H]1CN([C@H](C)CO)C(=O)c2cc(NS(=O)(=O)c3cccs3)ccc2O[C@H]1CN(C)S(=O)(=O)c1ccc(Cl)cc1 | / | / | / | / | -4 | /
SMILES | N-glyco inh | Cardio protect | aDG glyco act | Vif imaging | ARNT-TACC3 inh | ARNT Alpha ctr
CCOC(=O)Cc1nnc(NC(=O)c2ncn[nH]2)s1 | 1 | 7 | 0 | -16 | 69* | -8%
Cn1cccc1C(=O)Nc1nc(-c2ccccn2)cs1 | -12 | 37 | 4 | -4 | 63* | 20µM*
O=C(Cc1n[nH]c(=O)c2ccccc12)OCC(=O)N(Cc1ccccc1)Cc1ccccc1 | -4 | 46 | 0 | -7 | -4 | /
COC(=O)c1[nH]c2cc(OC)c(OC)cc2c1NC(=O)Oc1ccccc1 | 3 | 46 | 0 | -1 | 35* | -8%
OCCCNc1nc(-c2ccccn2)nnc1-c1ccccc1 | / | / | / | / | / | 1.2µM*
O=C(Nc1cn2ccccc2n1)c1cc(-c2ccccc2)on1 | / | / | / | / | / | -7%[38 µM]
O=C(C[C@@H]1CC[C@H](NC(=O)Nc2cc(F)ccc2F)[C@@H](CO)O1)Nc1ccc(-c2ccccc2)cc1 | / | / | / | / | 54* | 1%[38 µM]
COc1ccccc1C(c1nnnn1Cc1ccccc1)N1CCN(C2CCCC2)CC1 (configuration not stated) | -2 | 15 | 0 | -2 | / | /
O=S(=O)(N[C@@H]1CC[C@@H](CCn2cc(-c3ccccn3)nn2)O[C@H]1CO)c1cccc(Cl)c1 | / | / | / | / | 66* | 41µM*
NS(=O)(=O)c1ccc(CCNC(=O)COC(=O)c2ccc([N+](=O)[O-])o2)cc1 | 2 | 10 | 0 | -5 | 71* | -10%
COCC(=O)Nc1ccc2c(c1)[C@@H]1C[C@H](CC(=O)N[C@H](C)c3ccccc3)O[C@@H](CO)[C@@H]1O2 | / | / | / | / | 8 | /
CC1CCCCN1CCCNC(=O)c1nn(C)c2c1CSc1ccccc1-2 (configuration not stated) | -2 | 10 | 2 | 3 | 1 | /
O=C(CNC(=O)N1CC(=O)Nc2ccccc21)NCCc1ccc(Cl)cc1 | 10 | 1 | 0 | -20 | -7 | /
COC(=O)c1ccccc1-c1ccc(C(c2c(C)[nH][nH]c2=O)c2c(C)[nH][nH]c2=O)o1 | 29* | -8 | 0 | 0 | 60* | -12%
Oc1cccc(/C=N/N(Cc2ccccc2)c2ccccc2)c1 | -2 | -13 | 0 | -10 | 15 | /
COc1cc(C(CC(=O)N2CCCC2)c2c(OC)cc(OC)c3ccc(=O)oc23)cc(OC)c1OC (configuration not stated) | 0 | 5 | 0 | -3 | -2 | /
C[C@@H]1CN([C@@H](C)CO)S(=O)(=O)c2ccc(C#CC3CCCC3)cc2O[C@@H]1CN(C)C(=O)Cc1ccccc1 | / | / | / | / | 7 | /
